Source: PubChem
Rows were chosen to be rich in hits. Some 6.5% of all compounds tested hit in one or more screens of this group.
HT1080 IDH1KD tx – kills HT-1080 cells with IDH1 knockdown; HT-1080 IDH1 knockdown viability, ATP luminescence, 48 h; AID 686971; actives 2% (n = 360,000); Potency, µM (doses to about 46.1 µM), actives largely listed as cytotoxic
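Using the IDH1-knockdown HT-1080 line run in the same batch and compound series as the NT line, viability after 48 h at 37 °C was determined by CellTiter-Glo luminescence and expressed as % activity.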
TGFb SMAD3 inh – inhibitors of TGF-b signaling | Potency, µM (series often up to 46.1 µM), actives largely listed as inhibitors | HepG2 CAGA-GFP TGF-b/SMAD3 reporter, GFP fluorescence, 18 h; TGF-beta stimulated, 500 pg/mL final | actives 1.2% (n = 410,000); further: nearly all actives have a fitted effect of over 65% in size
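Inhibition of TGF-beta-driven CAGA-GFP reporter expression in HEPG2 cells is measured by cellular GFP fluorescence after 18 h stimulation with 500 pg/mL recombinant TGF-beta in 1% FBS medium at 37 degrees C.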
Giardia kill – Giardia lamblia killing | Giardia lamblia trophozoite viability | activity change, % at 7.66 µM, hits read low | actives 0.15% (n = 340,000) | AID 540267; in the data active means activity change below about -80%; inconclusive means between about -30% and that limit;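 further: parasites exposed to compound for two days anaerobically before the ATP read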
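Anaerobic 48 hrs incubation at 37 deg C of 100 trophozoites/well with test compounds; ATPLite 1-Step luminescence, 15-30 min RT, reports cellular ATP as viability.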
HT1080-NT tox – kills 2HG-producing HT-1080-NT fibrosarcoma cells; HT-1080-NT fibrosarcoma viability, CellTiter-Glo ATP luminescence, 48 h; Potency, µM (series often up to 46.1 µM), hits mostly cytotoxic; actives 1.6% (n = 360,000);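 further: NT is the 2HG producing partner of a matched IDH1 knockdown line; nearly all actives have a fitted effect of over 55% in size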
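Read-out is CellTiter-Glo luminescence after 10 minutes at room temperature, following 48 hours' compound treatment of HT-1080-NT cells (750 cells/well, RPMI, 5% FBS, 37 degrees C).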
HepG2 viability – counter-screen for TGF-b inhibitors: cytotoxicity in HepG2 cells | actives 0.76% (n = 410,000) | Potency, µM (titrated, usually from 46.1 µM), actives largely listed as cytotoxic | HepG2 CAGA-GFP viability, ATP luminescence, 18 h
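HepG2 CAGA-GFP cells (1000/well, DMEM with 1% FBS) received compound, then TGF-beta at 500 pg/mL final, and were incubated 18 hours at 37 degrees C. Viability was read by CellTiter-Glo luminescence. Media-only wells were set as complete cell-killing and DMSO as no toxicity.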
IL1B secr inh – inflammasome signaling inhibition, IL-1 beta readout; activity change, % at 57.5 µM; actives 4.7% (n = 360,000); THP-1 LPS/ATP IL-1B secretion, AlphaLISA, 16 h; active compounds read low; in the data active means activity change below about -50%; inconclusive means mostly about -30% to -49%
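Secreted IL-1B measured by AlphaLISA bead assay after 16 h compound exposure of THP-1 cells; compounds (final up to 57.5 uM) added 1 h before LPS (250 ng/mL) and ATP (1.25 mM) stimulation; lower signal means less secretion.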
Each line names hits and unclear results; the compound was inactive in the other large screens; ! = repeats disagree. Unless noted, the call rests on the fitted dose curve; in most records, active means well fitted curve in the direction sought with a large enough effect; inconclusive means small, poorly fitted or top-dose-only effect, or another doubt; inactive means no such curve, though single readings can be large; an effect the other way counts as inactive or inconclusive.

Cc1c(Cl)cccc1NC(=O)CN1C(=O)COc2ccc(S(=O)(=O)Nc3ccccc3)cc21	TGFb SMAD3 inh 10µM (no result: HT1080 IDH1KD tx, Giardia kill, HT1080-NT tox, IL1B secr inh)
CC(=O)NC(=C(Cl)Cl)S(=O)(=O)c1ccccc1	IL1B secr inh -100
CC1(C)CC(CCC(=O)NC(=S)Nc2ccccc2Cl)C(=O)O1 (stereo unspecified)	none
CC1=CN2C(=N)/C(=C/c3ccc(C)o3)C(=O)N=C2S1	none
CCN1C/C(=C\c2cccc([N+](=O)[O-])c2)C(=O)/C(=C/c2cccc([N+](=O)[O-])c2)C1	HT1080 IDH1KD tx 2.3µM, TGFb SMAD3 inh inconclusive, Giardia kill inconclusive, HT1080-NT tox 4.1µM, IL1B secr inh -104
Cc1ccc(S(=O)(=O)NCCC2=CCCCC2)cc1	none
COC(=O)c1ccc(C)c(NS(=O)(=O)c2ccc(C)c([N+](=O)[O-])c2)c1	HT1080 IDH1KD tx inconclusive
Cc1nnc(NC(=O)c2ccc3ccccc3c2)s1	HT1080-NT tox inconclusive
CC(=O)c1ccc(Sc2nnnn2-c2ccccc2)c([N+](=O)[O-])c1	HT1080 IDH1KD tx inconclusive, IL1B secr inh -99.7
N/C(=N\OC(=O)c1ccc(Cl)cc1Cl)c1ccccc1	none
CCN1C(=O)NC2=C(C(=O)c3ccccc32)C1c1ccccc1F (stereo unspecified)	none
Cc1ccc(N2CC(NS(=O)(=O)c3cccnc3)CC2=O)cc1 (stereo unspecified)	none
CCc1ccc(-c2nc(CS(=O)CC(=O)NCCN3CCCCCC3)c(C)o2)cc1 (stereo unspecified)	HT1080 IDH1KD tx inconclusive, HT1080-NT tox inconclusive, IL1B secr inh -56
CCOc1ccc2nc(N/C(N)=N/C(=S)Nc3cccc(OC)c3)nc(C)c2c1	IL1B secr inh -55
O=C(c1ccco1)N1CCN(c2c(-c3ccccc3)c3cc(Cl)ccc3[nH]c2=O)CC1	HT1080 IDH1KD tx inconclusive, TGFb SMAD3 inh inconclusive, HT1080-NT tox inconclusive, HepG2 viability 18µM
c1ccc(Nc2c(-c3ccco3)nc3ccccn23)cc1	IL1B secr inh inconclusive
C=C1CCC[C@]2(C)C[C@H]3OC(=O)C(CN4CC(C)OC(C)C4)[C@H]3C[C@@H]12 (stereo partly specified)	HT1080 IDH1KD tx inconclusive, TGFb SMAD3 inh inconclusive, HT1080-NT tox inconclusive, IL1B secr inh -71.4
Cc1nn(C)c(C(=O)N/N=C/c2cc3c(cc2Br)OCO3)c1Br	none
COc1ccc(/C=N/n2cnc3c([nH]c4ccc(Br)cc43)c2=O)cc1CN1CCOCC1	IL1B secr inh -88
O=C(/C=C\Nc1ccc(S(=O)(=O)Nc2ncccn2)cc1)c1cccc2ccccc12	none
O=C(NCCc1c[nH]c2ccccc12)c1ccc2c(c1)OCO2	none
O=C(Nc1ccc(F)cc1F)N1CCCN(c2ccc(C(F)(F)F)cn2)CC1	HT1080 IDH1KD tx 13µM, HT1080-NT tox inconclusive, IL1B secr inh inconclusive
Cc1ccc(C(=O)NNC(=S)NC(=O)c2ccc(Cl)cc2)cc1	HT1080 IDH1KD tx inconclusive
O=C1/C(=C/C=C/c2ccccc2)Oc2c1ccc(O)c2CN1CCN(CCO)CC1	HT1080 IDH1KD tx inconclusive
O=C(O)CCCN1C(=O)/C(=C/C=C/c2ccco2)SC1=S	IL1B secr inh inconclusive
COc1cc(NC(=O)CSc2c3c(nc4ccccc24)CCC3)cc(OC)c1OC	TGFb SMAD3 inh inconclusive, IL1B secr inh -59.6
COC(=O)c1ccc(Oc2cc(C)nc(SC)n2)cc1	HT1080 IDH1KD tx 5.8µM, HT1080-NT tox inconclusive
C[C@@]12CC(=O)NC1N(C(=O)c1cccc(C(F)(F)F)c1)C(c1ccccc1OC(=O)c1cccc(C(F)(F)F)c1)C2 (stereo partly specified)	TGFb SMAD3 inh 13µM
C=C1C(O)[C@@H]2O[C@]3(CC[C@H](/C=C/C(C)[C@@H]4CC(C)=CC5(O[C@H](C[C@@](C)(O)CO)CCC5O)O4)O3)CC[C@H]2O[C@@H]1C(O)CC(C)[C@H]1OC2(CCCCO2)CCC1C (stereo partly specified)	HT1080 IDH1KD tx 0.82µM, TGFb SMAD3 inh 7.9µM, HT1080-NT tox 1.2µM, IL1B secr inh -100
CCc1cccc(NC(=O)c2nc(-c3ccncc3)no2)c1	none (no result: HT1080 IDH1KD tx, Giardia kill, HT1080-NT tox, IL1B secr inh)
OC(CNCc1ccc(-c2ccccc2)cc1)c1ccccc1 (stereo unspecified)	HT1080 IDH1KD tx 29.1µM, TGFb SMAD3 inh inconclusive, HT1080-NT tox 20.6µM, HepG2 viability 22.4µM, IL1B secr inh -73.1
Cc1ccc(C(c2nnnn2CCc2ccccc2)N2CCSCC2)cc1 (stereo unspecified)	none
CCOC(=O)c1c(C)sc2c1N(C(=O)CCl)c1cc(Cl)ccc1S2	HT1080 IDH1KD tx 18µM, TGFb SMAD3 inh inconclusive, HT1080-NT tox 23µM, IL1B secr inh -101
O=c1c2cc(F)ccc2sn1-c1ccccc1Cl	HT1080 IDH1KD tx inconclusive, TGFb SMAD3 inh inconclusive, HT1080-NT tox inconclusive, IL1B secr inh -105 (no result: Giardia kill)
Clc1ccc(Nc2ccc(-n3ccnc3)nn2)cc1Cl	HT1080 IDH1KD tx inconclusive, TGFb SMAD3 inh inconclusive, HT1080-NT tox inconclusive, IL1B secr inh inconclusive
O=C(CSc1nccn1Cc1ccco1)Nc1ccccc1C(F)(F)F	none
O=C(Cn1cnc2ccccc21)Nc1ccc(SC(F)F)cc1	HT1080 IDH1KD tx inconclusive, IL1B secr inh -61
CCCCCCCCN1C(=O)[C@H](CC(=O)NCC2CCCCC2)C[C@@]2(C(=O)OCC)CCC=C12	HT1080 IDH1KD tx inconclusive, HT1080-NT tox inconclusive (no result: TGFb SMAD3 inh, Giardia kill, HepG2 viability)
Cc1cc(Cl)cc(C)c1OCCOCCNCc1ccccc1	TGFb SMAD3 inh inconclusive, HT1080-NT tox inconclusive, HepG2 viability 14µM, IL1B secr inh inconclusive
COc1cc(/C=N/NC(=O)c2ccc3nc[nH]c3c2)cc(OC)c1OC	IL1B secr inh -67
CCC(c1nnnn1CCc1ccccc1)N(Cc1ccco1)Cc1cc2cc(C)cc(C)c2[nH]c1=O (stereo unspecified)	TGFb SMAD3 inh inconclusive, IL1B secr inh -53
Cc1ccc2c(CN3CCCCC3)cc(=O)oc2c1C	none
O=C(C[n+]1ccc2ccccc2c1)Nc1cc(C(F)(F)F)ccc1Cl	IL1B secr inh -58
O=CC(=Cc1ccccc1)c1ccccc1	none (no result: Giardia kill)
CC1CCN(c2nc(CN3CCCCC3)nc3scc(-c4ccccc4)c23)CC1	IL1B secr inh -74
Cc1ccc(NS(=O)(=O)c2ccc(NC(=O)c3ccccc3C(=O)O)cc2)c(C)c1	HT1080-NT tox inconclusive, IL1B secr inh -67
COc1ccc(Cl)cc1NC(=O)NNC(=O)C(=O)Nc1ccc(F)cc1	HT1080 IDH1KD tx inconclusive (no result: Giardia kill)
CCc1nc2ccc(C(=O)Nc3cc(-c4ccccc4)ccc3OC)cn2c1N(CCN(C)C)CC1CC1	HT1080 IDH1KD tx 18µM, TGFb SMAD3 inh inconclusive, HT1080-NT tox inconclusive, IL1B secr inh inconclusive (no result: Giardia kill)
